# Data reported in PubChem BioAssay (NCI).
# The panel holds about 83,000 compounds, 20% with a hit somewhere; the sample as a whole holds those more often.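 Method: cells in 96-well plates; compound added at one concentration; 48 h incubation; percent growth measured; values under 10 scored active.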 Unmarked numbers belong to inactive results. Activity calls are given as the source filed them.
# Assays:
# Assay in all cases: NCI-60 one-dose screen, 48 h (100 = growth as untreated, 0 = no growth, -100 = all killed)
# HCT-15 colon = conditions: 10 µM unless noted
# HT29 colon = conditions: 10 µM unless noted
# SNB-75 CNS = conditions: 10 µM unless noted
# SNB-19 CNS = conditions: 10 µM unless noted
# U251 CNS = conditions: 10 µM unless noted
# PC-3 prostate = conditions: 10 µM unless noted
# SK-MEL-5 melanoma = conditions: 10 µM unless noted
# UACC-62 melanoma = conditions: 10 µM unless noted
# LOX IMVI melanoma = conditions: 10 µM unless noted
# SK-MEL-28 melanoma = conditions: 10 µM unless noted
# SK-MEL-2 melanoma = conditions: 10 µM unless noted
# EKVX NSCLC = conditions: 10 µM unless noted
# SN12C renal = conditions: 10 µM unless noted
# UO-31 renal = conditions: 10 µM unless noted
# TK-10 renal = conditions: 10 µM unless noted
# CAKI-1 renal = conditions: 10 µM
# A498 renal = conditions: 10 µM unless noted
# CCRF-CEM leukemia = conditions: 10 µM unless noted
# MOLT-4 leukemia = conditions: 10 µM unless noted
# ACHN renal = conditions: 10 µM unless noted
SMILES,growth (HCT-15 colon),growth (HT29 colon),growth (SNB-75 CNS),growth (SNB-19 CNS),growth (U251 CNS),growth (PC-3 prostate),growth (SK-MEL-5 melanoma),growth (UACC-62 melanoma),growth (LOX IMVI melanoma),growth (SK-MEL-28 melanoma),growth (SK-MEL-2 melanoma),growth (EKVX NSCLC),growth (SN12C renal),growth (UO-31 renal),growth (TK-10 renal),growth (CAKI-1 renal),growth (A498 renal),growth (CCRF-CEM leukemia),growth (MOLT-4 leukemia),growth (ACHN renal)
CC(Cc1cccc(C(F)(F)F)c1)NCCOC(=O)c1ccccc1 (configuration not stated),105%,115%,99.5%,100%,104%,103%,89.5%,102%,96.3%,107%,113%,84.6%,99.8%,85.4%,129%,87.4%,107%,105%,96.1%,–
c1ccc2nc(Cn3cc[n+](Cc4ccc5ccccc5n4)c3)ccc2c1,102%,41.9%,70.7%,47.7%,44.2%,42.6%,16.9%,54.6%,75.4%,63.8%,55%,88.3%,40.5%,88%,98.3%,–,90.7%,–,65.4%,102%
COC1OCC(OS(=O)(=O)c2ccc(C)cc2)C(OC(=O)c2ccccc2)C1OC(=O)c1ccccc1 (configuration not stated),38.3%,7.49% (active),32.5%,61.2%,39.3%,47.8%,30.7%,36.1%,44.8%,57.7%,36.1%,53.4%,74.3%,48.3%,88%,–,87.4%,–,48.9%,54%
COc1cc(NS(C)(=O)=O)ccc1Cc1c2ccccc2nc2ccccc12,18.3%,8.23% (active),21.4%,25.9%,18.7%,55.2%,8.33% (active),26.1%,-26.2% (active),50.7%,104%,45.3%,-6.92% (active),-5.05% (active),23.9%,-4.78% (active),-8.76% (active),3.42% (active),4.35% (active),–
COc1cc(NS(=O)(=O)c2ccc(N)cc2)ncn1,108%,120%,104%,99.8%,102%,99.8%,103%,99.1%,94.3%,121%,160%,102%,93.8%,86.2%,130%,94.6%,106%,–,99.6%,–
CCCOC(=O)c1ccc([N+](=O)[O-])o1,102%,92.2%,83.7%,111%,101%,91.6%,116%,104%,101%,106%,102%,112%,103%,96.2%,104%,–,–,97.4%,–,105%
C/C(=N\N=C1/SCC(=O)N1c1ccccc1)c1ccco1,112%,136%,185%,113%,102%,94.7%,88.8%,122%,94.2%,112%,91.6%,105%,131%,84.9%,96.9%,–,89.2%,–,112%,106%
CN(C)CC/C=C1\c2ccccc2Sc2ccc(Cl)cc21,78.9%,30.6%,52.4%,85.2%,49.5%,65%,34.1%,47.1%,53.6%,55.9%,89.6%,78.6%,48%,41.3%,75.8%,52.7%,89.5%,59.4%,44.8%,–
Cc1cn(C2CC(N=[N+]=[N-])C(COP(=O)(O)OP(=O)(O)OP(=O)(O)O)O2)c(=O)[nH]c1=O (configuration not stated),120%,99.8%,85.3%,102%,109%,92.4%,106%,112%,101%,99.1%,107%,116%,124%,98.5%,113%,–,131%,–,16.8%,124%
O=C(COc1ccc(Cl)cc1)N1CCN(Cc2ccc3c(c2)OCO3)CC1,96.8%,112%,102%,95.6%,94.3%,90.3%,97.7%,81.8%,89.5%,116%,123%,85.9%,91%,61.5%,116%,76.6%,84.5%,97.4%,100%,–
Cc1ccc(-c2nc3c(N=Nc4ccc(S(N)(=O)=O)cc4)c(N)nn3c(N)c2C#N)cc1,82.5%,35.8%,49%,58%,31.8%,32.4%,-52.2% (active),52.9%,22.5%,52.8%,27%,69.8%,33.2%,69%,65.8%,41%,59.3%,11.9%,3.58% (active),–
CCCCNc1cc(C(=O)O)cc(S(N)(=O)=O)c1Oc1ccccc1,108%,112%,90.4%,106%,99.8%,95.7%,95.3%,101%,93.5%,109%,106%,106%,97.1%,85.4%,104%,89.3%,89.1%,105%,110%,–
COc1cc(/C=C/C(=O)c2ccc(Oc3ncnc4ccccc34)cc2)cc(OC)c1OC,41.5%,79.7%,69.5%,68.6%,60.3%,75.6%,81%,65.9%,40.4%,89.4%,94.6%,87%,68.3%,51.6%,100%,–,104%,36.6%,–,–
COc1cc([C@@H]2c3cc4c(cc3C(OC3O[C@@H]5COC(C)O[C@H]5[C@H](O)[C@H]3O)C3COC(=O)[C@@H]32)OCO4)cc(OC)c1O (some centres not stated),73.1%,64.5%,31.2%,27.4%,13.5%,63.3%,17.4%,33.7%,12%,61.4%,74.6%,57.8%,13%,64.3%,72.5%,9.12% (active),36.2%,6.56% (active),2.96% (active),–
CC(=O)Nc1ccc(OC(=O)c2ccccc2O)cc1,107%,113%,114%,100%,99.3%,94.8%,109%,102%,99.7%,120%,147%,93.4%,102%,88.7%,128%,91.3%,84.5%,–,96.2%,–
C=C1c2c(Cl)ccc(O)c2C(O)=C2C(=O)[C@]3(O)C(O)=C(C(N)=O)C(=O)[C@@H](N(C)C)[C@@H]3[C@@H](O)[C@H]12,13.7%,10.9%,0.44% (active),20.9%,4.36% (active),-8.47% (active),20.4%,7.11% (active),0.768% (active),25.8%,-10.9% (active),36.4%,10.8%,4.78% (active),7.64% (active),3.62% (active),-10% (active),4.46% (active),-11.5% (active),–
N#Cc1c2c(c(N)[nH]c1=O)C(=O)NC2(O)c1ccccc1 (configuration not stated),106%,97%,106%,114%,101%,102%,98.6%,107%,98.5%,114%,97.9%,98.1%,113%,89.1%,93%,–,106%,100%,95.4%,–
